This is part of a sample that, as a whole, favours compounds with a hit. Of some 83,000 tested, about 20% had one in any assay.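 Testing used 96-well plates and a 48-hour single-concentration exposure. Example: -40 means 40% of the starting cells died.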 A number with no mark means an inactive call. Calls of active or inactive are those of the source. How the source made its calls: active means growth percent below 10; inactive means the rest.

Some test systems named below: NCI-H23 lung; NCI-H226 lung; NCI-H322M lung; HOP-62 NSCLC; NCI-H460 lung; HOP-92 NSCLC; NCI-H522 lung; A549/ATCC NSCLC; 786-0 renal; COLO 205 colon; DU-145 prostate; K-562 leukemia; MALME-3M melanoma; MDA-MB-231 breast; RXF 393 renal; SF-268 CNS; SF-295 CNS; SF-539 CNS; UACC-257 melanoma; M14 melanoma.
Test in all cases: NCI-60 one-dose screen, 48 h (100 = growth as untreated, 0 = no growth, -100 = all killed)
Holding throughout (settings): 10 µM unless noted

`O=C1c2c(c3c4cc(F)ccc4oc3c3[nH]c4ccc(Br)cc4c23)C(=O)N1O`: the growth with NCI-H23 lung is 7.64% (active); in the assay on NCI-H226 lung it was 61.8%; in the assay with NCI-H322M lung, 79.4%; in the assay on HOP-62 NSCLC it was 19.4%; in the assay on NCI-H460 lung, 5.53% (active); with HOP-92 NSCLC, -39.4% (active). The growth with NCI-H522 lung was -18% (active); in the assay on A549/ATCC NSCLC it was 69.2%; in the assay on 786-0 renal, 15.5%; in the assay with COLO 205 colon, 67.9%; with DU-145 prostate, 24.6%; in the assay on K-562 leukemia, 40.3%. In addition, the growth in the assay on MALME-3M melanoma is 7.44% (active); in the assay with MDA-MB-231 breast, 66.4%; in the assay with RXF 393 renal, 29.2%; with SF-268 CNS, 2.64% (active); with SF-295 CNS, 20%; in the assay with SF-539 CNS, -10.9% (active). In addition, the growth was 88.5% with UACC-257 melanoma and 14.3% with M14 melanoma.

With `Cn1cc(-c2nc(N)nnc2-c2c[nH]c3ccc(F)cc23)c2cccnc21`, the growth in the assay with NCI-H23 lung was 35.2%; in the assay on NCI-H226 lung it was 38%; in the assay on NCI-H322M lung, 56.2%; in the assay on HOP-62 NSCLC it was 20%; in the assay on NCI-H460 lung it was 11.6%; with HOP-92 NSCLC, 46.5%. Also, the growth was 36.6% in the assay on NCI-H522 lung; 43.8% in the assay with A549/ATCC NSCLC; 52.5% in the assay on 786-0 renal; 53.5% in the assay with COLO 205 colon; 49.9% in the assay on DU-145 prostate; 30.2% in the assay with K-562 leukemia. Besides, the growth was 64.5% with MALME-3M melanoma; 22% in the assay on MDA-MB-231 breast; 60.5% in the assay with RXF 393 renal; 34% with SF-268 CNS; 15.8% in the assay with SF-295 CNS; 40.8% in the assay with SF-539 CNS. The results for the growth in the assay with UACC-257 melanoma and with M14 melanoma were 61.9% and 26.3%, respectively.

For the compound `O=C(COc1ccc(NC(=O)Nc2ccccc2)cc1)N=Nc1c(O)[nH]c2ccc([N+](=O)[O-])cc12`, the growth in the assay on NCI-H23 lung was 10.5%; in the assay on NCI-H226 lung, 18.6%; in the assay with NCI-H322M lung it was 37.7%; in the assay on HOP-62 NSCLC, 24.5%; with NCI-H460 lung it was 49.1%; in the assay with HOP-92 NSCLC, -72.4% (active). In addition, the growth with NCI-H522 lung is -48% (active); in the assay on A549/ATCC NSCLC, 101%; in the assay with 786-0 renal, 16.7%; with COLO 205 colon, -29.9% (active); in the assay on DU-145 prostate, 33.9%; in the assay on K-562 leukemia, 10.5%. Further, the growth with MALME-3M melanoma is -62.7% (active); in the assay on MDA-MB-231 breast it was -42.3% (active); with RXF 393 renal it was 33.5%; with SF-268 CNS it was 46.7%; in the assay on SF-295 CNS, 70.3%; in the assay on SF-539 CNS it was -70.5% (active). Besides, the growth in the assay on UACC-257 melanoma is 27.3%; in the assay on M14 melanoma it was 8.59% (active).

`CCCCc1c(Nn2cnnn2)no[n+]1[O-]`: the growth is 56.2% in the assay with NCI-H23 lung; 82% in the assay on NCI-H226 lung; 66.7% in the assay with NCI-H322M lung; 81.6% in the assay on HOP-62 NSCLC; 36.5% in the assay with NCI-H460 lung; 46.4% in the assay on HOP-92 NSCLC. Moreover, the growth is -21.9% (active) in the assay with NCI-H522 lung; 66.4% with A549/ATCC NSCLC; 56.2% in the assay on 786-0 renal; 60.8% with COLO 205 colon; 56.2% in the assay with DU-145 prostate; 28.2% with K-562 leukemia. The growth in the assay with MALME-3M melanoma is 68.7%; with MDA-MB-231 breast, 49.3%; in the assay with RXF 393 renal, 39.5%; with SF-268 CNS it was 82.2%; in the assay with SF-295 CNS, 56.9%; in the assay on SF-539 CNS, 57%. The results for the growth in the assay on UACC-257 melanoma and in the assay with M14 melanoma were 68.5% and 68.1%, respectively.

As for `CC(=O)Nc1cccc(-c2nc3cc(-c4ccc(O)cc4)ccc3n2C)c1`, the growth was 48.8% with NCI-H23 lung; 49.8% in the assay with NCI-H226 lung; 67.1% in the assay on NCI-H322M lung; 54.3% with HOP-62 NSCLC; 55.4% in the assay with NCI-H460 lung; 93.7% in the assay on HOP-92 NSCLC. In addition, the growth in the assay on NCI-H522 lung was 26.7%; in the assay on A549/ATCC NSCLC it was 35.2%; with 786-0 renal it was 63.2%; with COLO 205 colon, 56.5%; in the assay with DU-145 prostate, 56.5%; in the assay with K-562 leukemia, 35.4%. Besides, the growth is -4.44% (active) in the assay with MALME-3M melanoma; 49.1% with MDA-MB-231 breast; 81.3% in the assay with RXF 393 renal; 42.8% with SF-268 CNS; 26% in the assay on SF-295 CNS; 57.2% with SF-539 CNS. Besides, the figures for the growth in the assay on UACC-257 melanoma and with M14 melanoma were -3.29% (active) and 24.5%, respectively.

In the case of `COCOc1cc2oc(C(=O)N[C@@H](Cc3ccccc3)C(O)C(=O)NCc3ccccc3)c(C)c(=O)c2cc1OCOC` (stereo not given in full), the growth was 59.2% with NCI-H23 lung; -11.8% (active) in the assay with NCI-H226 lung; 97.7% in the assay with NCI-H322M lung; 71.9% with HOP-62 NSCLC; 9.45% (active) in the assay with NCI-H460 lung; 14.4% in the assay with HOP-92 NSCLC. For the same compound, the growth in the assay on NCI-H522 lung is 86.9%; with A549/ATCC NSCLC it was 58.9%; in the assay with 786-0 renal, 14.5%; with COLO 205 colon, 109%; in the assay with DU-145 prostate, 52.8%; with K-562 leukemia, 90.4%. Further, the growth in the assay on MALME-3M melanoma is 22.3%; in the assay with MDA-MB-231 breast it was 20.7%; with RXF 393 renal, -23.7% (active); in the assay with SF-268 CNS, 65.8%; in the assay on SF-295 CNS, 89%; in the assay on SF-539 CNS, 24.7%. For the same compound, the growth in the assay with UACC-257 melanoma is 61.1%; with M14 melanoma, 82.9%.

For the compound `CN(C)CCCNC(=O)c1cc(NC(=O)c2cc(NC(=O)c3ccc(/C=C/c4ccccc4)cc3)cn2C)cn1C`, the growth with NCI-H23 lung was 43.9%; in the assay with NCI-H226 lung, 50.3%; in the assay with NCI-H322M lung it was 73.4%; in the assay with HOP-62 NSCLC, 74.1%; in the assay on NCI-H460 lung, 19.5%; in the assay with HOP-92 NSCLC, -1.72% (active). The growth in the assay on NCI-H522 lung is -16.4% (active); in the assay on A549/ATCC NSCLC it was 35.7%; in the assay with 786-0 renal, 42.3%; in the assay with COLO 205 colon, 32%; with DU-145 prostate, 57.1%; with K-562 leukemia, -41% (active). For the same compound, the growth in the assay with MALME-3M melanoma is 35%; with MDA-MB-231 breast, 65.6%; with RXF 393 renal it was 25%; with SF-268 CNS, 48.9%; in the assay on SF-295 CNS, 35.2%; with SF-539 CNS, 32.7%. The growth was 54.2% with UACC-257 melanoma and 48.1% in the assay on M14 melanoma.

These data come from PubChem BioAssay (NCI).
